Where a name gives a salt, the structure may show the parent alone. ± gives the standard deviation of the averaged measurements. The full ranking holds about 2,000 compounds; the median of “relative cell viability vs DMSO, compound + 0.2 uM CuET” is about 1, and the lowest 2% start at about 0.25. This is one part of a sample in which the lowest values are shown more often than they occur.
These compounds were tested on TE10 (assay: relative cell viability vs DMSO, compound + 0.2 uM CuET (fraction); TE10 is an esophageal squamous carcinoma line; higher = less cytotoxic). Conditions: 2 µM; co-treatment: CuET (bis(diethyldithiocarbamate)copper) 0.2 uM; 48 h.
Description: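 TE10 ESCC cells (1,000/well, 384-well plates) were treated with Selleck bioactive library compounds at 2 uM combined with 0.2 uM CuET (copper diethyldithiocarbamate) for 48 h. Viability was read by CellTiter-Glo and expressed relative to DMSO wells. Two technical replicates (A, B).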

In order of falling relative cell viability:
1. C[C@@H]1CC[C@H]2[C@@H](C)C(=O)O[C@@H]3O[C@@]4(C)CC[C@@H]1[C@]32OO4 [Artemisinin]  1.08 ± 0.11
2. O=c1cccc2n1C[C@@H]1CNC[C@H]2C1 [Cytisine]  1.07 ± 0.033
3. C=C[C@H]1CN2CC[C@H]1C[C@H]2[C@H](O)c1ccnc2ccccc12 [Cinchonidine]  1.03 ± 0.057
4. Cc1cc(C(=O)CN2CCCC2)c(C)n1-c1ccc(F)cc1  0.959 ± 0.085
5. N#CC(C#N)=Cc1ccc(O)c(O)c1  0.937 ± 0.14
6. CC(=O)OC12COC1CC(O)C1(C)C(=O)C(O)C3=C(C)C(O)CC(O)(C(OC(=O)c4ccccc4)C21)C3(C)C (stereo not given) [10-Deacetylbaccatin-III]  0.849 ± 0.011
7. NCC(O)c1ccc(O)cc1 (racemic) [(+,-)-Octopamine HCl]  0.697 ± 0.56
8. CC(C)=CCC[C@]1(C)C=Cc2c(O)c3c(c(CC=C(C)C)c2O1)O[C@]12C(=C[C@@H]4C[C@H]1C(C)(C)O[C@@]2(C/C=C(/C)C(=O)O)C4=O)C3=O [Gambogic Acid]  0.2853 ± 0.00092
9. CCN1CCN(C(=O)Cc2ccc(Nc3ncc(F)c(Nc4ccc(C(=O)Nc5ccccc5Cl)cc4)n3)cc2)CC1 [Aurora A Inhibitor I]  0.182 ± 0.01
10. CC1=C(O)C(=O)C=C2C1=CC=C1[C@@]2(C)CC[C@@]2(C)[C@@H]3C[C@](C)(C(=O)O)CC[C@]3(C)CC[C@]12C [Celastrol]  0.154 ± 0.0064

Source: the supplement of paper PMC10670038
